From PubChem BioAssay AID488839 (Broad Institute, 2010)
The whole screen tested about 330,000 compounds, of which about 35 (0.01%) were called active.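 The calls were made as follows: active = highest replicate inhibition of at least 50% and at least 75% of replicates reaching 50%; inconclusive = only one of the two criteria met; inactive = both criteria failed.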 A selection follows.

What follows are molecules tested against Cyclin-dependent kinase 5 (Homo sapiens) + Cyclin-dependent kinase 5 activator 1 (Homo sapiens) (UniProt Q00535+Q15078) (assay: inhibitors of human CDK5/p35 kinase, primary screen, biochemical, single concentration (AID 488839;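 also: plate controls were DMSO neutral control for no effect and GW8510 at 10 µM for full effect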)). Conditions: Recombinant CDK5/p35, ADP-Glo luminescence, 60 min; at 10 µM; stronger effect = higher value.
Sequence of Cyclin-dependent kinase 5 (Homo sapiens) + Cyclin-dependent kinase 5 activator 1 (Homo sapiens) (Q00535 whole entry, looked up): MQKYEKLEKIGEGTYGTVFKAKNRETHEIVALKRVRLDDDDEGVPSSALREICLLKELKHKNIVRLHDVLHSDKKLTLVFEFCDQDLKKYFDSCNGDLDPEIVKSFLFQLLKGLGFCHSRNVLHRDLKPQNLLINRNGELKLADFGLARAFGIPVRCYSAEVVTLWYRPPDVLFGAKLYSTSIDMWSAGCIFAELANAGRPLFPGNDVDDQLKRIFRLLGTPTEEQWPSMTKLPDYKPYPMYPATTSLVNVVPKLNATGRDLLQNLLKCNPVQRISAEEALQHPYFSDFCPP
Sequence of Cyclin-dependent kinase 5 (Homo sapiens) + Cyclin-dependent kinase 5 activator 1 (Homo sapiens) (Q15078 whole entry, looked up): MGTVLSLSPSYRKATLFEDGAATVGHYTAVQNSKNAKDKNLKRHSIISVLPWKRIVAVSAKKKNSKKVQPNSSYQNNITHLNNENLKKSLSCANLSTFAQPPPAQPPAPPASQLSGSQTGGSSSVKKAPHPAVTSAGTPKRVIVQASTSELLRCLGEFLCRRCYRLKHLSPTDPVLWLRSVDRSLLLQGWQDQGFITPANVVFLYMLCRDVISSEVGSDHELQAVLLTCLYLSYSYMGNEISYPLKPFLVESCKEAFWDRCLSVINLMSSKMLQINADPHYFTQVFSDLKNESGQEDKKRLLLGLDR

inhibition, inactive:
COC(=O)c1ccccc1NC(=O)C1CCN(S(=O)(=O)c2cc(OC)ccc2OC)CC1 0.427%
N#Cc1ccc(C(=O)Nc2nc(-c3cccs3)c(C(=O)C(F)(F)F)s2)cc1 -1.16%
O=C(Cn1nc(Cc2cccnc2)c2ccccc2c1=O)NCC1CCCO1 (centres undefined) -0.846%
CCOC(=O)Cc1c(C)nc2c(C#N)c(C)nn2c1C -2.18%
CC(C)CCN(C(=O)c1csnn1)C(C(=O)NC1CCCC1)c1ccccc1 (centres undefined) 0.702%
COCc1c(N)c(C)nc(Cl)c1C#N 11.1%
O=C(Cn1nc(C(=O)O)c2ccccc2c1=O)Nc1ccc(F)cc1 0.796%
CCC(C)(C)NC(=O)C(c1ccc(OC)cc1)N(C(=O)CCC(=O)Nc1cc(C)on1)c1ccc(OC)cc1OC (centres undefined) -0.155%
CCSc1ccccc1C(=O)NCc1ccc(OC)cc1 0.696%
COc1ccc(OC)c(/C(C)=N\NC(=O)c2cc3cc(Cl)ccc3n2C)c1 0.107%
CS(=O)(=O)N(CC(=O)N1CCCCCC1)c1cccc(Cl)c1Cl 0.703%
CCOc1ccc(C(=O)NC2CCN(CC(=O)NCc3cccs3)CC2)cc1 1.1%
CC(C)CCNC(=O)C1CCCN(S(=O)(=O)c2ccc(F)cc2)C1 (centres undefined) -0.29%
COc1ccc(-c2nc3n(c(=O)c2C#N)CCS3)c(OC)c1 0.425%
CC(Sc1nnnn1C)C(=O)NC(=O)NC1CCCCC1 (centres undefined) -1.1%
CCc1c(C)nc2c(-c3ccccc3)c(C)nn2c1Nc1ccc(NC(C)=O)cc1 0.169%
CCN(C(=O)COC(=O)c1ccccc1O)c1cccc2ccccc12 -1.97%
COc1cccc(CC2(CO)CCCN(Cc3ccc(OC(F)F)cc3)C2)c1 (centres undefined) 0.552%
Cc1ccc(C2SCC(=O)N2c2ccccc2)cc1 (centres undefined) 0.449%
COC(=O)Nc1ncc(CN2C(=O)c3ccccc3C2=O)s1 0.873%
CCC(C)NC(=O)Cn1nc(C(F)(F)F)c2c1CCC2 (centres undefined) -1.07%
Cc1ccc(C)c(NS(=O)(=O)c2cc(Br)cnc2N)c1 -0.401%
CSCCC(NS(=O)(=O)c1ccccc1F)C(=O)N1CC=C(c2ccccc2)CC1 (centres undefined) 0.0413%
CCCCCCCC[n+]1cccc(C(=O)N2c3c(nc(N)[nH]c3=O)NC(C)C2C)c1 (centres undefined) -4.49%
CC(OC(=O)Cc1ccc(F)cc1)C(=O)N1CCc2ccccc21 (centres undefined) -7.94%
O=C(O)/C(=C/c1cccnc1)NC(=O)c1ccccc1 1.62%
O=C(O)CN1C(=O)CC(Cc2ccccc2)C1=O (centres undefined) -1.35%
CC(Nc1ccccc1)c1cccnc1 (centres undefined) -1.25%
Cc1nc2nc(COc3ccccc3)[nH]n2c(=O)c1Cc1ccccc1 -2%
Cc1csc(OCC(=O)Nc2ccc(C)c(C)c2)n1 -0.147%
CCS(=O)(=O)c1ccc(C(=O)NC)c(Cl)c1Cl -2.96%
CCc1cccc(C)c1N(C(=O)Cn1c(CO)nc2ccccc21)C(C)COC (centres undefined) -0.226%
O=c1c2ccccc2ccc2ccc(P(=O)(O)O)cc12 1.94%
CCC(C)N(C(=O)Cn1nc(C)c([N+](=O)[O-])c1C)C1CCS(=O)(=O)C1 (centres undefined) -0.0593%
Cc1c(CCO)c(=O)[nH]n1C(=O)c1c(F)cccc1F 0.283%
CC(C)[C@@H](C(=O)O)N(Cc1cccc(CN([C@H](C(=O)O)C(C)C)S(C)(=O)=O)c1)S(C)(=O)=O -2.67%
Cc1cc(-c2csc(N)n2)c(C)n1-c1ccccc1 0.604%
CCCN1C2=C(C(=O)CCC2)C(c2ccc(O)c(Br)c2)C2=C1CCCC2=O 2.42%
CC(Oc1cccc(Cl)c1)C(=O)Nc1ccc(S(=O)(=O)Nc2ncccn2)cc1 (centres undefined) -1.05%
COc1cc(OC)cc(-c2c(C#Cc3ccsc3)c3cc(-c4ccc(OC)cc4F)ccc3n2C)c1 2.95%
O=C1COc2ccc(S(=O)(=O)NCCc3ccc(Cl)cc3)cc2N1 -4.51%
Cc1cccc(N2O[C@H]3C=CC2CCCC3)n1 -0.772%
NS(=O)(=O)c1ccc(CCNC(=O)NC2CCCCC2)cc1 -0.391%
COc1cc(OC)c(C2=NOC(C(=O)Nc3c(C)n(C)n(-c4ccccc4)c3=O)C2)cc1Cl (centres undefined) -0.625%
CCCCc1ccc(S(N)(=O)=O)cc1 0.729%
COc1ccc2c(c1)C=CC1(O2)N(CCO)c2ccccc2C1(C)C (centres undefined) 1.4%
CC(/C=C/C1(O)C(C)CC(=O)CC1(C)C)OC1OC(CO)C(O)C(O)C1O (centres undefined) -0.525%
Cc1ccc(C(=O)N/C(=C/c2ccco2)C(=O)NCCc2c[nH]c3ccccc23)cc1C 2.98%
CCOc1ccc(C(=O)NCC(=O)N2CCN(c3ccc(C(F)(F)F)cn3)CC2)cc1 -6.9%
COc1ccccc1OCCNC(=O)C(CCSC)NC(=O)COc1ccccc1 (centres undefined) 1.86%
O=C(C1CCCO1)N(Cc1ccccc1)c1ccccc1 (centres undefined) -1.15%
O=C(Nc1ccn(CCCNCc2ccc3[nH]ccc3c2)c(=O)n1)OCc1ccccc1 1.87%
O=C(CNC(=O)c1ccc2ccccc2c1)Nc1ncccc1O -1.57%
COc1cc(C2/C(=C(\O)c3ccc4c(c3)CC(C)O4)C(=O)C(=O)N2c2nnc(C)s2)cc(OC)c1OC (centres undefined) -1.78%
COc1cc(S(=O)(=O)N2CCOCC2)ccc1NC(=O)COc1ccc(N(C)S(=O)(=O)c2ccc(C)cc2)cc1 -0.554%
O=S(=O)(NCc1ccccc1Cl)c1cnc[nH]1 0.727%
O=C(OCC(=O)N1CCN(C(=O)c2ccco2)CC1)c1c(Cl)cccc1Cl 0.768%
O=c1c2ccccc2ncn1CCc1ccncc1 1.49%
CCOc1ccc(S(=O)(=O)N/N=C(\C)c2ccc(Cl)c(Cl)c2Cl)cc1 1.98%
CN(C)C1=NC[C@H](Cc2ccccc2)N1CCc1ccc(F)cc1 0.95%
O=S(=O)(/N=C(/Nc1ccccc1)c1ccccc1)c1cccs1 0.387%
OCc1nc(CO)n(Cc2ccccc2)n1 -0.111%
COc1ccc(CCNC(=O)C(=O)NCC2OCCN2S(=O)(=O)c2ccc(OC)c(C)c2)cc1 (centres undefined) 1.39%
O=C(OCC(=O)N1CCCC1)c1ccc(Cl)nc1 1.02%
CCCCC(=O)Nc1nnc(S(=O)(=O)N(C)Cc2ccco2)s1 1.6%
CCn1cc(CN2CCCC(CNS(=O)(=O)Cc3ccccc3)C2)cn1 (centres undefined) 0.0333%
CCc1[nH]nc(C(=O)N2CCCC(CNS(=O)(=O)c3cccs3)C2)c1C (centres undefined) 0.235%
CCN1C(=O)CS/C1=N\c1nccs1 0.817%
O=C(c1cccs1)C1C(c2ccc(Br)cc2)NC(=S)NC1(O)C(F)(F)F (centres undefined) 1.75%
CCc1ccc(-c2cc(C(=O)NN3CCN(C)CC3)c3ccccc3n2)cc1 2.52%
Cc1oc(C(N)=O)cc1COc1ccc(C(N)=O)cc1 1.55%
O=C(CNCc1ccc(F)cc1)Nc1ccccc1-c1ccccc1 0.549%
S=C(NCC1CCCO1)N1CCN(c2ccc(Cl)c(Cl)c2)CC1 (centres undefined) -0.238%
COc1ccc(-c2nc3n(c2Br)CCC3)cc1 1.75%
O=C(Nc1cccc(Cl)c1)Nc1ccccc1NS(=O)(=O)c1cccs1 -1.4%
COc1ccccc1CNC(=O)COC(=O)c1cccs1 0.781%
COC(C[C@@H](O)C[C@@H](O)[C@H](C)OCc1ccccc1)OC -0.836%
N#Cc1ccccc1Sc1ccccc1C(=O)OCC(=O)NC1CCCCC1 -1.96%
O=C(CN(C(=O)c1nsc(Cl)c1Cl)c1cccc(F)c1)NC1CCCC1 0.211%
NC1=NC(=O)C2(COC(c3ccccc3Cl)OC2)S1 (centres undefined) 0.407%
Cn1c(=O)c([N+](=O)[O-])c(Oc2ccccc2)c2ccccc21 3.54%
COc1cc(CNCc2cccs2)cc(Br)c1OC -3.09%
O=S1(=O)CSCS(=O)(=O)C1 -3.39%
Cc1nn(C)c(C)c1C(C)NC(=O)c1ccc(OC2CCN(Cc3ccccn3)CC2)cc1 (centres undefined) -0.745%
Cc1cccc(N(Cc2ccccc2)C(=O)c2cc(S(=O)(=O)N3CCOCC3)ccc2F)c1 -2.98%
CCCCNC(=O)N(O)C1N(/N=C/c2ccc(N(C)C)cc2)C(=S)SC1(C)C (centres undefined) -0.992%
Cc1ccc(-c2csc(N(Cc3ccco3)C(=O)c3cccs3)n2)cc1 0.457%
c1cc(-n2cnnn2)ccc1NC1=NCCC1 -1.51%
CCc1ccccc1N(CC(=O)N1CCN(c2ccccc2F)CC1)S(C)(=O)=O 0.372%
O=C(CCn1c(=S)[nH]c2cc3c(cc2c1=O)OCO3)NCc1ccc(Cl)cc1 1.02%
Cc1cccc(C)c1NC1=NC(=S)N(c2ccc(N(C)C)cc2)C1(C)C -0.0411%
COC(=O)c1sc(C(F)(F)F)c(-c2ccccc2)c1S(=O)(=O)N(C)C -0.853%
CCOC(=O)c1nc(-c2ccc3c(c2)OCO3)[nH]c1C -1.03%
CC(=O)NC(CC(=O)Nc1nc(-c2ccccc2)c(C(C)=O)s1)c1ccccc1 (centres undefined) 0.222%
